# Rows were chosen to be rich in hits. Some 27% of all compounds tested hit in one or more screens of this group.
# CYP2C19 act: activators of human cytochrome P450 2C19 | recombinant CYP2C19, luciferin-H EGE luminescence; hits give high values; 0 = fully inhibited enzyme, 1 = untreated enzyme | activation factor at 5 µM | 96,000 tested, under 10 active | AID 1025;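 active = activation factor of at least 2 at 5 µM in the primary screen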
# CYP2C9 inhib: inhibitors of human CYP2C9 | P11712 | CYP2C9 Supersomes, luciferin-H conversion, luminescence | inhibition, % at 5 µM | 20% of 96,000 active;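 active = blocking of liver enzyme CYP2C9 beyond about 50% at 5 µM, limit read from the data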
# Target sequence (P11712 whole entry, looked up): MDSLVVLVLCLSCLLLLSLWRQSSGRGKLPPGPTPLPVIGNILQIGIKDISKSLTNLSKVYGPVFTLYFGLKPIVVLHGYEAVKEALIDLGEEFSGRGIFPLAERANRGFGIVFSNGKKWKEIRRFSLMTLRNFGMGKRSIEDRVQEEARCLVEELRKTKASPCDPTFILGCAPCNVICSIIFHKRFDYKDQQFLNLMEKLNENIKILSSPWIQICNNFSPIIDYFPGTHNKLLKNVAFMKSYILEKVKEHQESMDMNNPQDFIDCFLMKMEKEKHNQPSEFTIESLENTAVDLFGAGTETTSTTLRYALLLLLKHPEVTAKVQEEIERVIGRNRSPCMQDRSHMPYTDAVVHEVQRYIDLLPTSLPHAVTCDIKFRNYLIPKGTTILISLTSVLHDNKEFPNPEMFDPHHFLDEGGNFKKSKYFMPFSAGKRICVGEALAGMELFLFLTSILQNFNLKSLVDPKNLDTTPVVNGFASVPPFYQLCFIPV
# CYP2C19 inhib: inhibitors of human CYP2C19. CYP2C19 Supersomes, luciferin-H EGE luminescence, 30 min. 21% of 96,000 active. P33261. inhibition, % at 5 µM. AID 778;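 active = CYP2C19 inhibition above a set limit at 5 µM in the primary screen, cut at about 50% in these data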
# CYP2C9 act: increases human cytochrome P450 2C9 activity; recombinant CYP2C9, luciferin-H conversion, luminescence; hits give high values; factor 1 = untreated enzyme, 0 = blocked; activation factor at 5 µM; AID 1024; 1.4% of 96,000 active;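 active = activation factor of 2 or more for CYP2C9 at a 5 µM dose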
# Cav32 inh: inhibitors of human Cav3.2 T-type calcium channel | B-score at 10 µM | O95180 | 4% of 100,000 active | Cav3.2-expressing cells, Fluo-4 calcium fluorescence FDSS; hits give low values;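 active = single-dose well whose peak fluorescence ratio is a statistical outlier from its plate by either plate-standardised score or position-corrected B-score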
# A number is an active result; n = inactive; x = no result shown.
SMILES,CYP2C19 act,CYP2C9 inhib,CYP2C19 inhib,CYP2C9 act,Cav32 inh
Cc1c(CCO)c(=O)n(C)n1C(=O)c1ccc(Cl)cc1,n,n,56,n,n
CC(=O)OCCNC(=O)Cn1cnc2c1c(=O)n(C)c(=O)n2C,n,n,n,n,n
C/C(Cn1nnc([N+](=O)[O-])n1)=N\NC(=O)c1ccccc1,n,n,n,n,n
Cc1scc(C(=O)N/N=C/c2ccc(OC(C)C)cc2)c1C,n,n,n,n,n
O=C(CSc1nnnn1-c1ccccc1)NCc1cccs1,n,n,83,n,n
Cc1ccccc1-n1c(C)nnc1SCc1nc2ccccc2s1,n,n,76,n,n
O=C(COc1cccc(NC(=O)c2ccco2)c1)c1ccc(F)cc1,n,n,n,n,n
COc1cccc(-n2c(Cc3cc(=O)[nH]c(=O)[nH]3)nnc2SCC(=O)N2CCCCC2)c1,n,n,n,n,n
O=C(CSc1ncc(-c2ccccc2)[nH]1)Nc1cccc(O)c1,n,n,62,n,n
COC(=O)c1ccc(Cn2cnc3c(sc4nc(N5CCOCC5)c5c(c43)CCCC5)c2=O)o1,n,52,n,n,n
O=C(CSc1ncn(-c2ccccc2)n1)Nc1ccc(Br)cn1,n,58.1,75.1,n,-5.41
COc1ccc(-c2nn(C)c(=O)c3ccccc23)cc1NC(=O)COc1ccc(C)cc1,n,n,n,n,n
O=C(CSc1ncc(C(F)(F)F)cc1Cl)N1CCN(S(=O)(=O)c2ccccc2)CC1,n,n,81,n,-4.1
CSc1cccc(NC(=O)C2CCCN2S(=O)(=O)c2ccc(Br)s2)c1 (centres undefined),n,74.4,97.5,n,n
COc1ccc(OC)c(-n2c(SCC(=O)NCc3ccco3)nnc2-c2c[nH]c3ccccc23)c1,n,65.7,n,n,n
Cc1cc2ccccc2n2c(SCC(=O)NCc3cccs3)nnc12,n,n,64,n,n
COc1ccc(NC(=O)CC(=O)Nc2ccc(OC)cc2OC)c(OC)c1,n,n,n,n,n
Cc1ccc(S(=O)(=O)N2CCCCC2C(=O)N2CCN(c3ccccc3F)CC2)cc1 (centres undefined),n,n,n,2.2,n
Cc1cc(NC(=O)CSc2nccn2-c2ccc(Cl)cc2)no1,n,53.8,80.9,n,n
Cc1ccc(S(=O)(=O)NCc2ccco2)cc1C,n,n,80,2.7,n
Cn1c(=O)[nH]c(=O)c2c1nc(NCCCn1ccnc1)n2Cc1ccccc1,n,96.1,79.6,n,x
Cc1ccc(C(=O)CSc2nc(C)cc(=O)[nH]2)cc1,n,n,n,n,n
CCOc1cc(S(=O)(=O)NC2CCCCC2)ccc1F,n,59.5,79.5,n,n
COc1ccc(C(=O)NCC(C)C)c(OC)c1,x,x,x,x,n
Cc1csc(SCCN2C(=O)c3ccccc3C2=O)n1,n,71,82,n,n
SMILES,CYP2C19 act,CYP2C9 inhib,CYP2C19 inhib,CYP2C9 act,Cav32 inh
CCc1cc2c(=O)n(-c3ccc(C)cc3)cnc2s1,x,x,x,x,n
CC(C)(C)N1CC(c2nc3ccccc3n2Cc2ccc(Cl)cc2)CC1=O (centres undefined),n,93,72,n,n
CCCCn1c(SCc2nnc(-c3ccccc3)o2)nc2c1c(=O)n(C)c(=O)n2C,n,77,64,n,n
CCOC(=O)C1CCCC(NS(=O)(=O)c2ccc(NC(C)=O)cc2)C1 (centres undefined),n,77,58,n,n
CCCc1ccc(OCC(O)CN2CCN(c3ccccc3)CC2)cc1 (centres undefined),n,n,73.4,n,n
O=C(CSc1nc(-c2ccccc2)cc(=O)[nH]1)N1CCc2ccccc21,n,69,n,n,n
Cc1ccc(C(=O)NCCSc2ccccc2)cc1S(=O)(=O)Nc1ccccc1,n,73,60,n,-5.8
CCOCCCNC(=O)c1cc(C)nn1-c1ccccc1,n,n,n,n,n
COc1ccc(S(=O)(=O)N(CCCN2CCCC2=O)Cc2cc3cc(C)c(C)cc3[nH]c2=O)cc1,n,68,n,n,x
Cn1c(=O)oc2cc(S(=O)(=O)NCc3ccccn3)ccc21,n,n,n,n,n
O=S(=O)(Cc1ccccc1)N1CCCCC1,n,n,n,n,n
CCN(CC)S(=O)(=O)c1ccc(OC)nc1,n,n,n,n,n
Cc1cccc(NC(=O)C2CC(=O)n3cnnc3S2)c1 (centres undefined),n,n,n,n,n
CC1(C)CC(=O)c2cc(C(=O)N3CCN(CCO)CC3)c(=O)n(-c3ccc(Cl)cc3)c2C1,n,n,n,n,n
Clc1cccc(Cl)c1CSc1nnc(-c2sccc2-n2cccc2)o1,n,n,n,n,x
Cc1ccc(C)n1NC(=O)c1ccccc1O,n,n,n,n,n
O=C(CCN1C(=O)CSC1=O)Nc1ccccc1,n,n,n,n,n
